Measurements as given in PubChem BioAssay.
For some of these results: Measured potencies and affinities stand elsewhere. Activity calls are given as the source filed them. Unless noted, the rule behind the calls is not given here.

Key:
[1] = antimalarial activity against Dd2 strain (AID 2302;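 active = growth inhibition above 50% at the single 2 µM test dose, taken to imply half-maximal potency below 2 µM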;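 note: 0% = DMSO untreated growth and 100% = chloroquine plus artemisinin killed control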); settings: P. falciparum Dd2 in RBCs, LDH growth readout, 72 h; at 2 µM; hits give high values
[2] = human hepatoma cell viability loss – ATP luminescence, cytotoxicity control for P. falciparum antimalarial project, primary screen (AID 2303;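 active = inhibition above 50%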;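 note: 0% = DMSO wells and 100% = digitonin-killed cells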); settings: HepG2 viability, 24-48 h, at 10 µM, hits give high values
[3] = target: L-lactate dehydrogenase (Plasmodium falciparum (isolate CDC / Honduras)) (UniProt Q27743); experiment: PfLDH activity inhibition – cell lysate, 3D7 strain, counter-screen for P. falciparum growth inhibition project (AID 2304);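 note: 0% = vehicle and 100% = reference inhibitor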; settings: P. falciparum 3D7 crude extract, LDH APAD/NBT absorbance; at 2 µM; hits give high values
[4] = inhibition of 3D7 malaria parasite growth – strain 3D7 (AID 2306);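 note: 0% = DMSO wells and 100% = chloroquine plus artemisinin control wells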; settings: P. falciparum 3D7 erythrocytic growth, LDH absorbance, 72 h; at 2 µM; hits give high values
[5] = target: Calcium-dependent protein kinase 1 (Plasmodium falciparum (isolate 3D7)) (UniProt P62344); experiment: PfCDPK1 kinase inhibitors, biochemical, TCAMS library (AID 1159585; cut-off not given, nearly all actives have IC50 up to about 0.98 µM;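 note: inhibitors leave more ATP so luminescence rises with inhibition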); settings: recombinant PfCDPK1, Kinase-Glo ATP depletion luminescence
[6] = target: Plasmodium falciparum protein kinase 6 (PK6, PF3D7_1337100) (UniProt Q8IDW1); experiment: PfPK6 kinase inhibitors, biochemical, TCAMS library (AID 1159586); settings: recombinant PfPK6, Kinase-Glo ATP depletion luminescence
[7] = target: Protein kinase 7 (PK7), Plasmodium falciparum 3D7 (PF3D7_0213400) (UniProt Q7YTF7); experiment: inhibition of Plasmodium PK7 catalytic activity – biochemical, TCAMS antimalarial set, Kinase-Glo luminescence (AID 1159587); settings: recombinant PfPK7, Kinase-Glo ATP depletion luminescence
[8] = target: Calcium-dependent protein kinase 4 (Plasmodium falciparum (isolate 3D7)) (UniProt Q8IBS5); experiment: PfCDPK4 kinase inhibitors, biochemical, TCAMS library (AID 1159588; cut-off not given, nearly all actives have IC50 up to about 0.91 µM); settings: recombinant PfCDPK4, Kinase-Glo ATP depletion luminescence
Sequence of Calcium-dependent protein kinase 4 (Plasmodium falciparum (isolate 3D7)) (Q8IBS5 whole entry, looked up): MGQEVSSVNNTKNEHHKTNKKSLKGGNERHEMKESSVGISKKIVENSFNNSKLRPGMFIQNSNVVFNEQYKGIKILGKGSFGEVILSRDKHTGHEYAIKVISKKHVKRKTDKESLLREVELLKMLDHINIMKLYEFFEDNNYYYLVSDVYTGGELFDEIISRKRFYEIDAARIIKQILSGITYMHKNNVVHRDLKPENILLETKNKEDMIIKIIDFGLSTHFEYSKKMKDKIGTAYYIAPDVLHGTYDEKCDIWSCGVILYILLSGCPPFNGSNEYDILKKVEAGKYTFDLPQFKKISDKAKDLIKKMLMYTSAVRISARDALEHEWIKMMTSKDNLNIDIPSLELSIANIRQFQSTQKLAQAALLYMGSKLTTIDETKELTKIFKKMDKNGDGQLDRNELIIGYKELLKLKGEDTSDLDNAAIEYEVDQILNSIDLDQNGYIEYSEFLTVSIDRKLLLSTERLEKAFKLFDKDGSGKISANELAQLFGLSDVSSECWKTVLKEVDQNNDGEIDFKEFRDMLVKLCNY

Sequence of Plasmodium falciparum protein kinase 6 (PK6, PF3D7_1337100) (Q8IDW1 1-305): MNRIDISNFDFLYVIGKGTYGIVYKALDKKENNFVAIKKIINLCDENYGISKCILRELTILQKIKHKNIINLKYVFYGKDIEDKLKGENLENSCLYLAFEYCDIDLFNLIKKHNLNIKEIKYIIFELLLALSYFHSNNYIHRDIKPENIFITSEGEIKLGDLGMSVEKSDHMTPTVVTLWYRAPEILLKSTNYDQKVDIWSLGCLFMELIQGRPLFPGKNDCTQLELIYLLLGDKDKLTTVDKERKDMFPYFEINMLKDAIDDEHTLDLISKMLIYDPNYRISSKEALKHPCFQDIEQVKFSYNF
Sequence of Calcium-dependent protein kinase 1 (Plasmodium falciparum (isolate 3D7)) (P62344 whole entry, looked up): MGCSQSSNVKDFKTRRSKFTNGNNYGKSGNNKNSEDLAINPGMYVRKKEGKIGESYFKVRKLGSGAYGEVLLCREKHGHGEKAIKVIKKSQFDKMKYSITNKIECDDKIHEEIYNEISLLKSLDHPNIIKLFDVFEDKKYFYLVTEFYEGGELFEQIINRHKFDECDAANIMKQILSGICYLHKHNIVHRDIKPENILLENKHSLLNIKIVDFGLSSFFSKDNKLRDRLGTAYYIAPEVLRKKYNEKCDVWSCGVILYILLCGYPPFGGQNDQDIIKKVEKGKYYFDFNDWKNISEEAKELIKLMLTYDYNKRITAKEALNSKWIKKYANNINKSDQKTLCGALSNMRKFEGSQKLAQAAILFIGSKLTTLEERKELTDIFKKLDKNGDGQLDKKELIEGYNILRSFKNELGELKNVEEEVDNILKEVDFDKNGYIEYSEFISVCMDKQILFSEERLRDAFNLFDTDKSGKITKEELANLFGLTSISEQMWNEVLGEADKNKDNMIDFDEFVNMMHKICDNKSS
Sequence of L-lactate dehydrogenase (Plasmodium falciparum (isolate CDC / Honduras)) (Q27743 whole entry, looked up): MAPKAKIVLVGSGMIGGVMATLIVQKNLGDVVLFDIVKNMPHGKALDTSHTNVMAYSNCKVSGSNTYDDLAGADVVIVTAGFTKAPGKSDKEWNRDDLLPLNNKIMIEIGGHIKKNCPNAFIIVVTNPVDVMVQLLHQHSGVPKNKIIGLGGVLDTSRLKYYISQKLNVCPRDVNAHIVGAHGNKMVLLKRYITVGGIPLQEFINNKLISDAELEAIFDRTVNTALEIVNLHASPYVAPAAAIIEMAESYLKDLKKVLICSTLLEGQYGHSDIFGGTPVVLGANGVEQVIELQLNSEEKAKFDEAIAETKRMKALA
Sequence of Protein kinase 7 (PK7), Plasmodium falciparum 3D7 (PF3D7_0213400) (Q7YTF7 1-343): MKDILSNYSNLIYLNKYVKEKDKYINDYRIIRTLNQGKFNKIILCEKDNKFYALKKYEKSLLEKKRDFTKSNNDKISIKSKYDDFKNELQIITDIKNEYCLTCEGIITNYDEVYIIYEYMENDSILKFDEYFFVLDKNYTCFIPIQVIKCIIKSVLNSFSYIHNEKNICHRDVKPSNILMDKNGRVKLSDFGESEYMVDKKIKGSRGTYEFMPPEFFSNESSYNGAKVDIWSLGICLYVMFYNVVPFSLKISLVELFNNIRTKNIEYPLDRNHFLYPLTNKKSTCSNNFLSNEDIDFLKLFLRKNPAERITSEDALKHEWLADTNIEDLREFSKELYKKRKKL

COc1cc(F)c2nccc([C@@H](O)CN3CC[C@H](NCc4ccc5c(n4)NC(=O)CS5)[C@H](F)C3)c2c1
inactive: inhibition [2] 32% | inhibition [3] 5% | outcome [5] | outcome [6] | outcome [7] | outcome [8]
active: growth inhibition [1] 80% | growth inhibition [4] 87%

CC(C)N1CCN(C(CN2CCN(CCCOc3ccc(-c4ccccc4)cc3)CC2)c2ccc(F)cc2)CC1 (stereo not given)
active: growth inhibition [1] 100% | inhibition [2] 100% | growth inhibition [4] 100%
inactive: inhibition [3] -2% | outcome [5] | outcome [6] | outcome [7] | outcome [8]

O=C(Cn1c(CCc2cccc(F)c2F)cc(=O)c2cccnc21)N(CCN1CCCC1)Cc1ccc(-c2ccc(C(F)(F)F)cc2)cc1
inactive: inhibition [2] 48% | inhibition [3] -3% | outcome [5] | outcome [6] | outcome [7] | outcome [8]
active: growth inhibition [1] 64% | growth inhibition [4] 99%

C[C@@H](N)C#Cc1cc2c(Nc3ccc(OCc4cccc(F)c4)c(Cl)c3)ncnc2s1
active: growth inhibition [4] 89%
inactive: growth inhibition [1] 23% | inhibition [2] 17% | inhibition [3] -5% | outcome [5] | outcome [6] | outcome [7] | outcome [8]

O=C(Nc1ccc(Cl)cc1)c1ccc(S(=O)(=O)NCC2CCN(CC3CCCCC3)CC2)cc1
active: growth inhibition [4] 93%
inactive: growth inhibition [1] 8% | inhibition [2] 40% | inhibition [3] -2% | outcome [5] | outcome [6] | outcome [7] | outcome [8]

COc1cccc(Nc2nc(C)cc(NC3CCN(Cc4ccccc4)CC3)n2)c1
inactive: growth inhibition [1] 46% | inhibition [2] 15% | inhibition [3] 8% | outcome [5] | outcome [6] | outcome [7] | outcome [8]
active: growth inhibition [4] 102%

O=C(Nc1ccc(OC2CCN(Cc3ccccc3)C2)c(Cl)c1)c1cccs1 (stereo not given)
inactive: inhibition [2] 13% | inhibition [3] -2% | outcome [5] | outcome [6] | outcome [7] | outcome [8]
active: growth inhibition [1] 96% | growth inhibition [4] 97%

Cc1ccc2[nH]c(-c3ccc(C(=O)NC4CCN(Cc5ccccc5)CC4)cc3)nc2c1C
inactive: growth inhibition [1] 46% | inhibition [2] 22% | inhibition [3] -2% | outcome [5] | outcome [6] | outcome [7] | outcome [8]
active: growth inhibition [4] 102%

CCN1CCC(NCc2ccc(-c3ccc(Cl)s3)cc2)CC1
active: growth inhibition [4] 96%
inactive: growth inhibition [1] 23% | inhibition [2] 42% | inhibition [3] -4% | outcome [5] | outcome [6] | outcome [7] | outcome [8]

O=C(NCCN1CCCCC1)c1ccc(CNC(=O)c2ccc(O)c(-c3cccc(C(F)(F)F)c3)c2)cc1
active: growth inhibition [4] 94%
inactive: growth inhibition [1] 47% | inhibition [2] 3% | inhibition [3] 1% | outcome [5] | outcome [6] | outcome [7] | outcome [8]

Cc1cnc(NCC2CCCCC2)nc1N[C@@H](CO)C(=O)Nc1ccccc1
active: growth inhibition [1] 56% | growth inhibition [4] 83%
inactive: inhibition [2] -1% | inhibition [3] -3% | outcome [5] | outcome [6] | outcome [7] | outcome [8]

CCCCc1ccc(-c2ccc(-c3c(C)[nH]c(C)c(Br)c3=O)cn2)cc1
inactive: inhibition [2] -7% | inhibition [3] 1% | outcome [5] | outcome [6] | outcome [7] | outcome [8]
active: growth inhibition [1] 96% | growth inhibition [4] 98%

Cc1c(N=O)cc(C(C)(C)C)c(O)c1C(=O)Nc1ccc([N+](=O)[O-])cc1Cl
inactive: inhibition [3] 1% | outcome [5] | outcome [6] | outcome [7] | outcome [8]
active: growth inhibition [1] 98% | inhibition [2] 72% | growth inhibition [4] 100%

CCc1ccc(C2=Nn3c(nnc3-c3cccs3)SC2)cc1
inactive: growth inhibition [1] 20% | inhibition [2] 9% | inhibition [3] 0% | outcome [5] | outcome [6] | outcome [7] | outcome [8]
active: growth inhibition [4] 93%

COc1cc(NCCCNCc2cn(Cc3cc(Br)cc(Br)c3)c3ccccc23)nc2ccccc12
active: growth inhibition [1] 85% | inhibition [2] 99% | growth inhibition [4] 100%
inactive: inhibition [3] 4% | outcome [5] | outcome [6] | outcome [7] | outcome [8]

CC(C)COc1ccc2ccccc2c1CNCCCCCCNCc1c(OCC(C)C)ccc2ccccc12
active: growth inhibition [1] 95% | inhibition [2] 99% | growth inhibition [4] 90%
inactive: inhibition [3] 2% | outcome [5] | outcome [6] | outcome [7] | outcome [8]

O=C(NCCc1ccccc1F)c1ccc(N2CCN(c3ccncc3)CC2)cn1
inactive: growth inhibition [1] 18% | inhibition [2] 8% | inhibition [3] -2% | outcome [5] | outcome [6] | outcome [7] | outcome [8]
active: growth inhibition [4] 93%

Cc1cc(NC(=O)c2cccs2)ccc1OC1CCN(Cc2ccccc2)CC1
inactive: inhibition [2] 10% | inhibition [3] 4% | outcome [5] | outcome [6] | outcome [7] | outcome [8]
active: growth inhibition [1] 91% | growth inhibition [4] 95%

CC1CN(c2cc(=O)n(Cc3ccc(NC(=O)Nc4ccc(-c5ccccc5)cc4)cc3)cn2)CC(C)N1 (stereo not given)
inactive: growth inhibition [1] 20% | inhibition [2] 0% | inhibition [3] -1% | outcome [5] | outcome [6] | outcome [7] | outcome [8]
active: growth inhibition [4] 87%

CC(C)CCN1CCCN(Cc2cccc(NC(=O)c3ccc(-c4ccccc4)cc3)c2)CC1
active: growth inhibition [4] 92%
inactive: growth inhibition [1] 21% | inhibition [2] 27% | inhibition [3] 7% | outcome [5] | outcome [6] | outcome [7] | outcome [8]
